The source of these data is PubChem BioAssay (EPA / NIEHS).

Assay [1] can be described thus: CEETOX_H295R_ESTRADIOL: CeeTox H295R High-throughput Steroidogenesis Assay for Estradiol (AID 2283440).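 Note: estradiol secreted into medium quantified by LC-MS/MS after dansyl derivatisation.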 Particulars: actives raise or lower the signal. The method in brief: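 H295R, 48 h forskolin (10 uM) prestim → 48 h compound, 0.1% DMSO final. Estradiol in medium: MTBE extraction, dansyl chloride derivatization, LC-MS/MS. Fit bidirectional vs DMSO baseline; MTT viability in same wells.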

Assay [2] is described as follows: CEETOX_H295R_PROG: CeeTox H295R High-throughput Steroidogenesis Assay for Progesterone (PROG) (AID 2283442). As to conditions: actives raise or lower the signal. The method in brief: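 Progesterone read-out: HPLC-MS/MS on MTBE extracts of conditioned medium after 48 h chemical exposure of forskolin-primed (10 uM, 48 h) H295R cells. Gain or loss of signal was fitted relative to DMSO baseline.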

Read-out in assay [3]: Tumor necrosis factor receptor superfamily member 6 (Homo sapiens) (UniProt P25445)
As to the kind of experiment: LTEA_HepaRG_FAS: Life Technologies and Expression Analysis (LTEA) Assay for Fas cell surface death receptor (FAS) using HepaRG (AID 2283447). As to conditions: mRNA level, 48 h; actives raise or lower the signal. The method in brief:
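FAS transcript level was measured by TaqMan qRT-PCR against three housekeeping genes after 48 h chemical exposure. Cells were HepaRG, 0.5% DMSO vehicle, with a top concentration of 100 uM and half-log dilutions over eight points, in duplicate.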

Read-out in assay [4]: Fatty acid synthase (Homo sapiens) (UniProt P49327)
As to the kind of experiment: LTEA_HepaRG_FASN: Life Technologies and Expression Analysis (LTEA) Assay for Fatty Acid Synthase (FASN) using HepaRG (AID 2283448).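 For AC50: differentiated human HepaRG liver cells in serum-free induction medium.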 As to conditions: mRNA level, 48 h; actives raise or lower the signal. Put shortly:
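HepaRG, 48 h exposure, 8-pt half-log series top 100 uM, 0.5% DMSO vehicle, duplicates. Readout: FASN transcript by Fluidigm qRT-PCR; housekeeping-normalized; bidirectional curve fit vs DMSO baseline.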

Read-out in assay [5]: Cyclin D2 (CCND2), CCND2 (gene 894)
As to the kind of experiment: LTEA_HepaRG_CCND2: Life Technologies and Expression Analysis (LTEA) Assay for Cyclin D2 (CCND2) using HepaRG (AID 2283449). As to conditions: mRNA level, 48 h; actives raise or lower the signal. The method in brief:
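CCND2 transcript levels, quantified by qRT-PCR and normalised to three housekeeping genes, were fitted bidirectionally against 0.5% DMSO. HepaRG cultures were dosed 48 h in duplicate with an 8-point half-log series up to 100 uM.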

Read-out in assay [6]: Cyclin Dependent Kinase Inhibitor 1A (CDKN1A), CDKN1A (gene 1026)
In words: LTEA_HepaRG_CDKN1A: Life Technologies and Expression Analysis (LTEA) Assay for Cyclin Dependent Kinase Inhibitor 1A (CDKN1A) using HepaRG (AID 2283450). As to conditions: mRNA level, 48 h; actives raise or lower the signal. Put shortly: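 HepaRG, 48 h dosing, 8-pt half-log series from 100 uM top, 0.5% DMSO vehicle, duplicates. Readout: TaqMan qRT-PCR of CDKN1A transcript, housekeeping-normalized (ACTB, GAPDH, POLR2A). Up/down curve fit relative to DMSO.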

Read-out in assay [7]: Cyclin D1 (CCND1), CCND1 (gene 595)
As to the kind of experiment: LTEA_HepaRG_CCND1: Life Technologies and Expression Analysis (LTEA) Assay for Cyclin D1 (CCND1) using HepaRG (AID 2283451).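 For AC50: differentiated human HepaRG liver cells in serum-free induction medium.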 Particulars: mRNA level, 48 h; actives raise or lower the signal. Put shortly: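 qRT-PCR (Fluidigm 96.96 array) read-out of transcript level, housekeeping-normalized (ACTB/GAPDH/POLR2A). HepaRG cells, 48 h chemical exposure, 8-point half-log series from 100 uM, 0.5% DMSO vehicle; gain or loss relative to DMSO baseline.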

Read-out in assay [8]: catalase (CAT), CAT (gene 847)
As to the kind of experiment: LTEA_HepaRG_CAT: Life Technologies and Expression Analysis (LTEA) Assay for catalase (CAT) using HepaRG (AID 2283452). Particulars: mRNA level, 48 h; actives raise or lower the signal. The method in brief: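 Expression of CAT was quantified by TaqMan qRT-PCR with ACTB/GAPDH/POLR2A normalization after 48 h chemical exposure of HepaRG. Eight-point half-log series, top 100 uM, in 0.5% DMSO; gain or loss fitted against vehicle.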

Read-out in assay [9]: flavin-containing dimethylaniline monooxygenases 3 (FMO3), FMO3 (gene 2328)
In words: LTEA_HepaRG_FMO3: Life Technologies and Expression Analysis (LTEA) Assay for flavin-containing dimethylaniline monooxygenases 3 (FMO3) using HepaRG (AID 2283453).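 For AC50: differentiated human HepaRG liver cells in serum-free induction medium.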 Particulars: mRNA level, 48 h; actives raise or lower the signal. The method in brief: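 Eight-point concentration-response in serum-free HepaRG cultures (top 100 uM, 0.5% DMSO, 48 h). Read-out: FMO3 mRNA level normalized to three endogenous control genes, fitted bidirectionally versus vehicle.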

Read-out in assay [10]: Cytochrome P450 (CYP1A1), CYP1A1 (gene 1543)
As to the kind of experiment: LTEA_HepaRG_CYP1A1: Life Technologies and Expression Analysis (LTEA) Assay for Cytochrome P450 (CYP1A1) using HepaRG (AID 2283454). Particulars: mRNA level, 48 h; actives raise or lower the signal. Put shortly: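 qRT-PCR read-out: CYP1A1 transcript normalized to three housekeeping genes, fitted bidirectionally against 0.5% DMSO vehicle baseline. Human HepaRG cells, 48 h chemical exposure, 8-point half-log series topping at 100 uM.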

Read-out in assay [11]: CFLAR gene, CFLAR (gene 8837)
As to the kind of experiment: LTEA_HepaRG_CFLAR: Life Technologies and Expression Analysis (LTEA) Assay for CFLAR gene using HepaRG (AID 2283455). As to conditions: mRNA level, 48 h; actives raise or lower the signal. Put shortly: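 Transcript level by qRT-PCR (normalized to ACTB, GAPDH and POLR2A) after 48 h chemical exposure of HepaRG cells, top concentration 100 uM with half-log steps, 0.5% DMSO vehicle, duplicates; fitted bidirectionally against DMSO baseline.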

Read-out in assay [12]: Forkhead box O1 (FOXO1), FOXO1 (gene 2308)
As to the kind of experiment: LTEA_HepaRG_FOXO1: Life Technologies and Expression Analysis (LTEA) Assay for Forkhead box O1 (FOXO1) using HepaRG (AID 2283456). As to conditions: mRNA level, 48 h; actives raise or lower the signal. The method in brief:
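FOXO1 transcript quantified by qRT-PCR after 48 h chemical exposure (top 100 uM, half-log steps, 0.5% DMSO) of HepaRG cells, housekeeping-normalized (ACTB/GAPDH/POLR2A). Changes fitted in both directions relative to vehicle.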

Read-out in assay [13]: growth arrest and DNA damage 45 (GADD45A), GADD45A (gene 1647)
As to the kind of experiment: LTEA_HepaRG_GADD45A: Life Technologies and Expression Analysis (LTEA) Assay for growth arrest and DNA damage 45 (GADD45A) using HepaRG (AID 2283458). Particulars: mRNA level, 48 h; actives raise or lower the signal. The method in brief: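 HepaRG, 48 h exposure, 8 conc. (top 100 uM, half-log steps), 0.5% DMSO vehicle, duplicates. Read-out: qRT-PCR mRNA level, housekeeping-normalized (ACTB/GAPDH/POLR2A). Curves fit bidirectionally vs DMSO baseline.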

Read-out in assay [14]: Forkhead box O3 (FOXO3), FOXO3 (gene 2309)
As to the kind of experiment: LTEA_HepaRG_FOXO3: Life Technologies and Expression Analysis (LTEA) Assay for Forkhead box O3 (FOXO3) using HepaRG (AID 2283459). As to conditions: mRNA level, 48 h; actives raise or lower the signal. The method in brief:
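FOXO3 transcript measured by qRT-PCR (normalized to ACTB, GAPDH, POLR2A) after 48 h exposure of HepaRG cells in serum-free induction medium. Duplicates, eight half-log concentrations up to 100 uM, 0.5% DMSO; gain or loss fitted against DMSO.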

Read-out in assay [15]: ABC Transporter (ABCC3), ABCC3 (gene 8714)
In words: LTEA_HepaRG_ABCC3: Life Technologies and Expression Analysis (LTEA) Assay for ABC Transporter (ABCC3) using HepaRG (AID 2283462). As to conditions: mRNA level, 48 h; actives raise or lower the signal. Put shortly:
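qRT-PCR read-out of ABCC3 transcript, normalized to three housekeeping genes (ACTB, GAPDH, POLR2A), after 48 h chemical exposure of human HepaRG cells. Eight half-log concentrations, highest 100 uM, in 0.5% DMSO; gain or loss fitted relative to DMSO baseline.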

Read-out in assay [16]: ABC Transporter (ABCB11), ABCB11 (gene 8647)
In words: LTEA_HepaRG_ABCB11: Life Technologies and Expression Analysis (LTEA) Assay for ABC Transporter (ABCB11) using HepaRG (AID 2283463). As to conditions: mRNA level, 48 h; actives raise or lower the signal. Put shortly: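 ABCB11 transcript levels quantified by TaqMan qRT-PCR against three housekeeping genes after 48 h chemical exposure of HepaRG cultures. Concentrations up to 100 uM in half-log steps, 0.5% DMSO vehicle; both induction and suppression scored.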

Read-out in assay [17]: ABC Transporter (ABCC2), ABCC2 (gene 1244)
In words: LTEA_HepaRG_ABCC2: Life Technologies and Expression Analysis (LTEA) Assay for ABC Transporter (ABCC2) using HepaRG (AID 2283464). Particulars: mRNA level, 48 h; actives raise or lower the signal. Put shortly:
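qRT-PCR (TaqMan, Fluidigm array) read-out of ABCC2 mRNA, normalized to three housekeeping genes. Differentiated HepaRG cells were treated 48 h in serum-free induction medium with 8-point half-log series from 100 uM in 0.5% DMSO; curves fitted bidirectionally relative to DMSO.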

Read-out in assay [18]: ABC Transporter (ABCB1), ABCB1 (gene 5243)
In words: LTEA_HepaRG_ABCB1: Life Technologies and Expression Analysis (LTEA) Assay for ABC Transporter (ABCB1) using HepaRG (AID 2283460). Particulars: mRNA level, 48 h; actives raise or lower the signal. The method in brief:
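ABCB1 transcript level measured by TaqMan qRT-PCR against three housekeeping genes after 48 h chemical exposure of differentiated HepaRG cells. Top concentration 100 uM, half-log steps, eight points, 0.5% DMSO vehicle; bidirectional fit relative to DMSO.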

Broadly, the AC50 is the midpoint of the concentration-response curve, whichever way the signal moves.

Active and inactive are the calls of the source. Rule for the calls: active = hit-call score of the fitted dose curve at least 0.9, where 1 is the maximum; inactive = score below 0.9.

Fatty acid synthase (Homo sapiens), sequence (P49327 whole entry, looked up): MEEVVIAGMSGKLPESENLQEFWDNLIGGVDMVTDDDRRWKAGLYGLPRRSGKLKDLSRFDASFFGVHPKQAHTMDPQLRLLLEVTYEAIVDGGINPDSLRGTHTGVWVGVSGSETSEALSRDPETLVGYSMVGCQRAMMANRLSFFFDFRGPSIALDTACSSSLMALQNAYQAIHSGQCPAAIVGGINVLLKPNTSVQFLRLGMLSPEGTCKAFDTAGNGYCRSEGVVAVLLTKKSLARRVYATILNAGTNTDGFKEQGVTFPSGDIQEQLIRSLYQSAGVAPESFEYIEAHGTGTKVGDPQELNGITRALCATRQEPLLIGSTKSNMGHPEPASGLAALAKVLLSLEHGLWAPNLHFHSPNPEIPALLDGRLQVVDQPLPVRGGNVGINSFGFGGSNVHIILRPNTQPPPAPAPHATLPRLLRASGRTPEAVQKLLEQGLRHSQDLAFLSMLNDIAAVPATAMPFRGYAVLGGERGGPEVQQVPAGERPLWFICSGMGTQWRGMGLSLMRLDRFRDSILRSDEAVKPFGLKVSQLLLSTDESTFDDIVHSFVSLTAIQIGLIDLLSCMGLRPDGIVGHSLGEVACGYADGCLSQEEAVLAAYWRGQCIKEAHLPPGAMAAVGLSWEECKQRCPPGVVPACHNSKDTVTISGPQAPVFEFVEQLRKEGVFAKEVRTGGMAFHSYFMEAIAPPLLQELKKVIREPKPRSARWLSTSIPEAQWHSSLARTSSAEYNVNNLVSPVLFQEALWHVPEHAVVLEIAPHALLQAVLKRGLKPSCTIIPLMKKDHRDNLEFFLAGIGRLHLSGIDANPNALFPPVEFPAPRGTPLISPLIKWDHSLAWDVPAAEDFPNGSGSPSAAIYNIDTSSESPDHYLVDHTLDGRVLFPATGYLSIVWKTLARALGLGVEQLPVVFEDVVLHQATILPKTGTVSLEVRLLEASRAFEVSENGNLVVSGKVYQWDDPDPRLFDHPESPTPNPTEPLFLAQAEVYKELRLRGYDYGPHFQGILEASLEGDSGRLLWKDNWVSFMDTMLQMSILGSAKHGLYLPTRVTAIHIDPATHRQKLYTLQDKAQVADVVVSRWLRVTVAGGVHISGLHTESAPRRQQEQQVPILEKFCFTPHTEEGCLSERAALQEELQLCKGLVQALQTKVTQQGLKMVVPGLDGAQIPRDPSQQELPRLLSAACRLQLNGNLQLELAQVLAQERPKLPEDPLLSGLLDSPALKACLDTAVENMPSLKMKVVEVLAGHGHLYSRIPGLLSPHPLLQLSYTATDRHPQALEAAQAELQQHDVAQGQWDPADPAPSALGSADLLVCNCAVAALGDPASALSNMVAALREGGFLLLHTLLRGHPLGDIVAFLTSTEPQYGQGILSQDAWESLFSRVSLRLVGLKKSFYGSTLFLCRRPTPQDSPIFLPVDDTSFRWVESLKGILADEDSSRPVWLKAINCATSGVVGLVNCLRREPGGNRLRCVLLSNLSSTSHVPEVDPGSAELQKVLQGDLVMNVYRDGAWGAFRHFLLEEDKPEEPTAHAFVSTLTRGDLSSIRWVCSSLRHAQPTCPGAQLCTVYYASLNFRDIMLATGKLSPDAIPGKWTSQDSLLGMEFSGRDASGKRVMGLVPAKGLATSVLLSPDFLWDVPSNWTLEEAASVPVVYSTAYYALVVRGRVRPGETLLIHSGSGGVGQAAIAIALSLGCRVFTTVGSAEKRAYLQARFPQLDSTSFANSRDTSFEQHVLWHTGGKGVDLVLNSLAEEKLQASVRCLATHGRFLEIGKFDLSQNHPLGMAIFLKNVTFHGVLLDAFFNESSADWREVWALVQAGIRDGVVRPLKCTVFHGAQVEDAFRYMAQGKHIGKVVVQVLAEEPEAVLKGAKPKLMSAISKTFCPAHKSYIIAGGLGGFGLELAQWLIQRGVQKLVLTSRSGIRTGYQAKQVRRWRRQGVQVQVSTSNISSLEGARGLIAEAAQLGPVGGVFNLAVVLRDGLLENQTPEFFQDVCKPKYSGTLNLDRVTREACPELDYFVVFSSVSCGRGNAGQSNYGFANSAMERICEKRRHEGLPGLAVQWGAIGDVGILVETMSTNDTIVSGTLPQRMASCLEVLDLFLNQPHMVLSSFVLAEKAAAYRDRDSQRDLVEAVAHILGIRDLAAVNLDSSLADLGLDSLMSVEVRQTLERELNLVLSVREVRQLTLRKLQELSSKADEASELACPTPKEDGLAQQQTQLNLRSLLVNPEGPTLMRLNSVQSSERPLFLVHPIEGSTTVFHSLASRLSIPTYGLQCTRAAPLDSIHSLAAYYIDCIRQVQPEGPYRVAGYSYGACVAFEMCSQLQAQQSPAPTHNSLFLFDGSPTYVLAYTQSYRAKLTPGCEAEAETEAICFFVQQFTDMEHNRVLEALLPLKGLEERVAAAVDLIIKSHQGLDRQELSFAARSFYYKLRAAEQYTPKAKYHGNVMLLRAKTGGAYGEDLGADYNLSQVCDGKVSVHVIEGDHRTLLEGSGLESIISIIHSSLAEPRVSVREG

Consider `CCNc1nc(Cl)nc(NC(C)C)n1`, for which the call in assay [1], in assay [2], in assay [3], in [4], in assay [5] and in assay [6] was inactive. Further, the outcome in [7], in assay [8], in assay [9], in assay [11], in assay [12] and in [13] was inactive. Also, the compound was called inactive in [14], in [15], in assay [16] and in assay [17]. The AC50 in assay [10] is 40.5 µM (active).

Regarding `COC(=O)C(C)Oc1ccc(Oc2ccc(Cl)cc2Cl)cc1` (centres undefined), the compound was called inactive in assay [3], in [4], in assay [5], in [6], in assay [7] and in assay [8]. In addition, the compound was classed as inactive in assay [9], in [11], in [13], in assay [14], in assay [15] and in [17]. The concentration at half-maximal activity (AC50) in assay [10] is 38.3 µM (active); in [12], 13.7 µM (active); in [16], 45.7 µM (active).

Consider `CS/C(C)=N/OC(=O)N(C)SN(C)C(=O)O/N=C(\C)SC`, for which the call in assay [3], in assay [4], in [5], in assay [6], in assay [7] and in assay [8] was inactive. Also, the outcome in assay [9], in assay [10], in [11], in [12], in assay [13] and in [14] was inactive. In addition, the compound was classed as inactive in assay [18], in assay [15] and in assay [17]. In addition, the half-maximal activity concentration (AC50) in [16] is 33.6 µM (active).

Regarding `CCCCNC(=O)OCC#CI`, the AC50 is 0.00316 µM (active) in assay [3]; 50 µM (active) in assay [9]; 50 µM (active) in [10]; 50 µM (active) in assay [16]; 50 µM (active) in [17]. The compound was called inactive in [4], in assay [5], in [6], in assay [7], in [8] and in assay [11]. Also, the compound was classed as inactive in [12], in assay [13], in assay [14] and in assay [15].

Take `O=C(Nc1ccccc1)Nc1ccnc(Cl)c1`: the outcome in assay [3], in assay [4], in assay [5], in assay [11] and in assay [12] was inactive. The AC50 is 50 µM (active) in [6]; 40.9 µM (active) in assay [7]; 65.3 µM (active) in assay [8]; 69 µM (active) in assay [9]; 23.7 µM (active) in [10]; 70.7 µM (active) in assay [13]. In addition, the AC50 is 25.3 µM (active) in assay [14], 85.7 µM (active) in assay [15], 26.5 µM (active) in [16] and 89.9 µM (active) in assay [17].

For the compound `CCCCOC(=O)c1ccccc1C(=O)OCCCC`, the call in assay [3], in [4], in [5], in assay [6], in assay [7] and in assay [8] was inactive. Besides, the outcome in assay [9], in assay [10], in [11], in assay [12], in assay [13] and in assay [14] was inactive. The compound was called inactive in assay [18], in assay [15], in assay [16] and in assay [17].

As to `CCc1nn(C)c(C(=O)NCc2ccc(C(C)(C)C)cc2)c1Cl`, the result in assay [3], in assay [5], in assay [10] and in assay [14] was inactive. Also, the AC50 in assay [4] was 42.5 µM (active); in assay [6], 3.24 µM (active); in [7], 0.382 µM (active); in assay [8], 6.22 µM (active); in assay [9], 14.2 µM (active); in assay [11], 30.6 µM (active). Moreover, the half-maximal activity concentration (AC50) in [12] is 0.484 µM (active); in assay [13], 12 µM (active); in assay [15], 0.296 µM (active); in assay [16] it was 0.877 µM (active); in [17], 14.3 µM (active).
